Experimental data published in PubChem BioAssay (Tox21).
Results filed as inconclusive are left out. Entries that show only a call come without a potency. The source made the active and inactive calls. The call rests on the fitted dose curve.

Target: Muscarinic acetylcholine receptor M1 (Homo sapiens) (UniProt P11229)
Assay: Cholinergic receptor muscarinic 1 (CHRM1) small molecule antagonists, cell-based qHTS assay (AID 1963588); further: nearly all actives have a fitted effect of over 40% in size
Conditions: CHRM1-CHO antagonist mode, calcium flux fluorescence; series mostly up to 61.5 µM
Description: National Center for Advancing Translational Sciences [NCATS]
Division of Preclinical Innovation [DPI]
U.S. Environmental Protection Agency [EPA]
National Institutes of Environmental Health Sciences [NIEHS]
National Toxicology Program [NTP]
U.S. Food and Drug Administration [FDA]
The CHRM1 is a muscarinic receptor. This receptor plays a crucial role in learning and memory processes and has long been identified as a promising therapeutic target for the improvement of cognitive decline in Alzheimer's disease (AD). The CHRM1-CHO cell line stably expressing human muscarinic acetylcholine receptor M1 (CHRM1) can be used for screening agonists and antagonists of interactions between CHRM1 and its ligands. The CHRM1-CHO Calcium Flux Assay is a homogeneous fluorescence-based assay for detecting the intracellular calcium level using FDSS kinetic plate reader system.
Tox21 Assay Protocol Summary:
CHRM1-CHO cells were dispensed at 1000 cells/3uL/well in 1536-well black-clear bottom plates using a Multidrop Dispenser. After the assay plates were incubated at a 37 C/5% CO2 incubator for 18 h, 3 uL of Dye Loading Buffer was transferred to the assay plate by a Flying Reagent Dispenser. The assay plates were incubated at 37 C for 1h. For antagonist mode, 23 nL of compounds dissolved in DMSO, positive controls or DMSO only was transferred to the assay plate by a pin tool. After 5 min incubation at room temperature, 1.5 uL of acetylcholine at 50nM was added to each well. The fluorescence intensity in the plates was measured using FDSS 7000EX kinetic plate reader for 3 min at 1 sec intervals. Each test compound was measured at 15 concentrations in three independent runs.

Muscarinic acetylcholine receptor M1 (Homo sapiens), sequence (P11229 whole entry, looked up): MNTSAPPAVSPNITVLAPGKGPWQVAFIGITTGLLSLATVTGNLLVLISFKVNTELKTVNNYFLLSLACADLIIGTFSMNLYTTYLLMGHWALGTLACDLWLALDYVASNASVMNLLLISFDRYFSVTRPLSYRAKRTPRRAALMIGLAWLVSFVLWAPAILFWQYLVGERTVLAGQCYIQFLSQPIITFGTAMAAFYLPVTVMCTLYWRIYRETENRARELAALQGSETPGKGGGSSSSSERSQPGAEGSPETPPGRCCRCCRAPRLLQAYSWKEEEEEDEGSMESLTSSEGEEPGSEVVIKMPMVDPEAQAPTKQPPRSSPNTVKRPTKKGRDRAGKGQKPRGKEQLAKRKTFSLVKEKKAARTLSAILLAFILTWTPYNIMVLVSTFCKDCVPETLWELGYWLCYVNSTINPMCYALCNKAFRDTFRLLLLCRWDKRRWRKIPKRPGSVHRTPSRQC

Row | Compound | Potency
1 | CC1(C)CC(N)CC(C)(CN)C1 (stereo not given) | inactive
2 | CCCCCCO | inactive
3 | NC(=O)/N=N/C(N)=O | inactive
4 | CC1=CC2C3CC(C=C3C)C2C1 (stereo not given) | inactive
5 | Nc1cccc(N)c1 | inactive
6 | N[C@@H](Cc1cc(I)c(Oc2cc(I)c(O)c(I)c2)c(I)c1)C(=O)O | inactive
7 | COC(=O)c1cccc(C(=O)OC)c1 | inactive
8 | CCCCC(CC)COC(=O)C(C#N)=C(c1ccccc1)c1ccccc1 (stereo not given) | inactive
9 | C/C=C/c1ccc(OC)cc1 | inactive
10 | OCCOCCOCCOCCO | inactive
11 | C=C(C#N)C(=O)OCC | inactive
12 | O=C(c1ccc(O)cc1)c1ccc(O)cc1O | inactive
13 | O=C(O)C1=NN(c2ccc(S(=O)(=O)O)cc2)C(=O)C1 | inactive
14 | O=C(O)c1ccc(S(=O)(=O)N(Cl)Cl)cc1 | inactive
15 | CN(C)C(=O)Nc1ccc(Cl)c(Cl)c1 | inactive
16 | O=C(O)CCCC(=O)O | inactive
17 | Oc1ccc(Cl)cc1Cc1cc(Cl)ccc1O | inactive
18 | O=C1CCCC1 | inactive
19 | CC(=O)Nc1ccccc1 | inactive
20 | [Na+] | inactive

Row | Compound | Potency
21 | C=CC(C)(CCC=C(C)C)OC(C)=O (stereo not given) | inactive
22 | Cc1ccc(C(C)C)cc1 | inactive
23 | Cc1ccc2ncccc2c1 | inactive
24 | Cc1ccncc1 | inactive
25 | CCO[Si](CCCN)(OCC)OCC | inactive
26 | CC(=O)OC[C@H]1O[C@@](COC(C)=O)(O[C@H]2O[C@H](COC(C)=O)[C@@H](OC(C)=O)[C@H](OC(C)=O)[C@H]2OC(C)=O)[C@@H](OC(C)=O)[C@@H]1OC(C)=O | inactive
27 | O=[N+]([O-])c1ccccc1C(F)(F)F | inactive
28 | NC(N)=NC(N)=NCCc1ccccc1 | inactive
29 | O=C(OCc1ccccc1)c1ccccc1O | inactive
30 | NC(=O)NC1NC(=O)NC1=O (stereo not given) | inactive
31 | NS(=O)(=O)c1cc2c(cc1Cl)NC=NS2(=O)=O | inactive
32 | OCc1cccc(Oc2ccccc2)c1 | inactive
33 | CC[N+](CC)(CC(=O)Nc1c(C)cccc1C)Cc1ccccc1 | inactive
34 | CCCCCCCC(=O)OCC(COC(=O)CCCCCCC)OC(=O)CCCCCCC | inactive
35 | CCCCCC/C=C/CCCCCCCC(=O)O | inactive
36 | Cc1cc(=O)[nH]c(=S)[nH]1 | inactive
37 | CCCOC(=O)c1ccccc1 | inactive
38 | Nc1ccn([C@H]2CC[C@@H](CO)O2)c(=O)n1 | inactive
39 | CCn1cc(C(=O)O)c(=O)c2ccc(C)nc21 | inactive
40 | Nc1ccc(S(=O)(=O)c2ccc(N)cc2)cc1 | inactive
